# Laboratory results taken from PubChem BioAssay (NCATS).
# Records with an inconclusive call do not appear. Entries that show only a call come without a potency. The source made the active and inactive calls. Unless noted, calls follow the shape of the dose curve; as a rule, active = well fitted curve in the direction sought with a large enough effect; inconclusive = small, poorly fitted or top-dose-only effect, or another doubt; inactive = no such curve, though single readings can be large; an effect the other way counts as inactive or inconclusive.
# Tests used:
# [1] = Primary qHTS for inhibitors of La Crosse Virus (LACV) - induced cell death in SH-SY5Y cells (AID 1508616); settings: SH-SY5Y LACV cytopathicity rescue, ATP luminescence, 6 d; series mostly up to 4.29 µM;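 also: top concentration of the series differs between compounds; higher means more rescue of cells from virus-induced death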
# Outline: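 Protection against LACV-induced cell death is scored in SH-SY5Y cells exposed to compounds and virus (0.01 MOI) for 6 days. Data normalized to virus-infected DMSO wells and virus-free DMSO wells.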
# [2] = molecular target: Calcium and integrin-binding protein 1 (Homo sapiens) (UniProt Q99828); experiment: Primary qHTS for Identification of Calcium Integrin Binding Protein 1 (CIB1) Competitor (AID 1508620); settings: CIB1-GST / FITC-alphaIIb peptide fluorescence polarization; series mostly up to 114 µM; also: potency is read from the fitted curve at half-maximal effect;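 as to activity change, negative = inhibition: GST tagged CIB1 binding a fluorescein labelled alphaIIb integrin peptide tracer; top concentration of the series differs between compounds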
# Chain of Calcium and integrin-binding protein 1 (Homo sapiens) (Q99828 whole entry, looked up): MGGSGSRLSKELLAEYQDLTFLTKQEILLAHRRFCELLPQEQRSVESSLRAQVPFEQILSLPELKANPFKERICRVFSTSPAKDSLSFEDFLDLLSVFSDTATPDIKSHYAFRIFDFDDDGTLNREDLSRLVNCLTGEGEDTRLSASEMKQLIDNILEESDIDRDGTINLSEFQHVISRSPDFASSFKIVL
# Outline: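 Fluorescence polarization competition: CIB1-GST (1 uM final) preincubated with compound 15 min at room temperature, then FITC-labeled alphaIIb peptide (100 nM final) added for another 15 min. Polarization read at Ex 480/Em 540.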
# [3] = Primary qHTS for small molecule stabilizers of the endoplasmic reticulum resident proteome: Secreted ER Calcium Modulated Protein (SERCaMP) assay (AID 1508630); settings: SH-SY5Y GLuc-SERCaMP (Gaussia luciferase released on ER calcium loss) secretion, thapsigargin, luminescence; series mostly up to 38.4 µM
# Outline: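 GLuc-SERCaMP-expressing SH-SY5Y cells, pretreated 16 h with compound, are challenged with thapsigargin to empty ER calcium stores; after 4 h, coelenterazine is added directly to the medium and luminescence is imaged.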
# [4] = Cytotoxicity counterscreen for inhibitors of SARS-CoV-2 cell entry (AID 1645845; calls by dose curve; also: nearly all actives have a fitted effect of over 50% in size); settings: cell viability (SARS-CoV-2 entry assay cells); series mostly up to 57.1 µM
# Outline: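 Expi293F/hACE2 cells seeded overnight; cpd pin-transferred in DMSO, 1 h preincubation, + media, 48 h 37 C 5% CO2; ATPLite 1step luminescence; normalized to cells and no cells.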
# [5] = molecular target: N-terminal Xaa-Pro-Lys N-methyltransferase 1 (Homo sapiens) (UniProt Q9BV86); experiment: Confirmatory qHTS for Inhibitors of N-terminal methyltransferase 1 (NTMT1): MTaseGlo Assay (AID 1645874); settings: NTMT1 enzyme, MTase-Glo SAH luminescence; series mostly up to 204 µM; also: potency is read from the fitted curve at half-maximal effect; nearly all actives have a fitted effect of over 65% in size
# Chain of N-terminal Xaa-Pro-Lys N-methyltransferase 1 (Homo sapiens) (Q9BV86 whole entry, looked up): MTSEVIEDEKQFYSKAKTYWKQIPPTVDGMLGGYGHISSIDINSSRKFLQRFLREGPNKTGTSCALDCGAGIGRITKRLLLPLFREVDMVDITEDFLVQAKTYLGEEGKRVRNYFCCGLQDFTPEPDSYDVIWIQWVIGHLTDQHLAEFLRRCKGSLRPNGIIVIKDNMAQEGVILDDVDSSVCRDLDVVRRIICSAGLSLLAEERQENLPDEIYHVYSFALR
# Outline: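 Compounds are incubated with 125 nM NTMT1 and 100 uM SAM for 15 min before the SPKRIA peptide (1 uM) starts a 30 min room-temperature methylation. SAH is measured by coupled luciferase luminescence and curves fitted to a Hill equation.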
# [6] = Primary qHTS for inhibitors of nuclear receptor binding SET domain protein 2 (NSD2) in an isogenic RCH-ACV NSD2 p.E1099K mutant (9B) (AID 1645876); settings: RCH-ACV (leukaemia line) NSD2 E1099K (9B) viability, CellTiter-Glo, 72 h; series mostly up to 44.9 µM; also: nearly all actives have a fitted effect of over 70% in size; also: potency is read from the fitted curve at half-maximal effect
# [7] = molecular target: Cytochrome P450 3A4 (Homo sapiens) (UniProt P08684); experiment: Cytochrome P450 family 3 subfamily A member 4 (CYP3A4) small molecule antagonists: luciferase qHTS assay (AID 1645841; active = well fitted curve in the direction sought with a large enough effect in the repeat runs; an effect the other way counts as inactive or inconclusive; also: nearly all actives have a fitted effect of over 45% in size; also: potency is read from the fitted curve at half-maximal effect); settings: P450-Glo CYP3A4 enzyme assay, luciferin luminescence; series mostly up to 57.4 µM
# Chain of Cytochrome P450 3A4 (Homo sapiens) (P08684 whole entry, looked up): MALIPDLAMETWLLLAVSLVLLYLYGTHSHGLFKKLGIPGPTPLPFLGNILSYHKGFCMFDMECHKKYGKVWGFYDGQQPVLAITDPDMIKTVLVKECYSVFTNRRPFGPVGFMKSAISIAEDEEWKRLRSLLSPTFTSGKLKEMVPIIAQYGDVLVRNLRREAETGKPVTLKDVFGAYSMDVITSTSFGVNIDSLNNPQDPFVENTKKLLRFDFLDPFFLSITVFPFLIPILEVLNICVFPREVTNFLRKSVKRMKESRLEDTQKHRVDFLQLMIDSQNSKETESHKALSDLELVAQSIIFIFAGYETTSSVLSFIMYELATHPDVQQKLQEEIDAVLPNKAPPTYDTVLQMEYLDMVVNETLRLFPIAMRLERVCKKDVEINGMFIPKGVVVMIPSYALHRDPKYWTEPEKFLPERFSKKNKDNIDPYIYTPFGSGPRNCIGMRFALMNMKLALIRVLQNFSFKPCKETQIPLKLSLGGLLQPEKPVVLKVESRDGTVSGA
# Outline: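 P450-Glo CYP3A4 enzyme with proluciferin substrate was preincubated with DMSO-dissolved compounds for 10 min at room temperature. NADPH regeneration solution started a 1 h reaction. Detection reagent stopped it, and luminescence was read after 20 min.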
# [8] = molecular target: Cytochrome P450 2D6 (Homo sapiens) (UniProt P10635); experiment: Cytochrome P450 family 2 subfamily D member 6 (CYP2D6) small molecule antagonists: luciferase biochemical (cell-free) qHTS assay (AID 1645840; active = well fitted curve in the direction sought with a large enough effect in the repeat runs; an effect the other way counts as inactive or inconclusive; also: nearly all actives have a fitted effect of over 55% in size; also: potency is read from the fitted curve at half-maximal effect); settings: P450-Glo CYP2D6 enzyme, luciferin luminescence, 1 h; series mostly up to 57.4 µM
# Chain of Cytochrome P450 2D6 (Homo sapiens) (P10635 whole entry, looked up): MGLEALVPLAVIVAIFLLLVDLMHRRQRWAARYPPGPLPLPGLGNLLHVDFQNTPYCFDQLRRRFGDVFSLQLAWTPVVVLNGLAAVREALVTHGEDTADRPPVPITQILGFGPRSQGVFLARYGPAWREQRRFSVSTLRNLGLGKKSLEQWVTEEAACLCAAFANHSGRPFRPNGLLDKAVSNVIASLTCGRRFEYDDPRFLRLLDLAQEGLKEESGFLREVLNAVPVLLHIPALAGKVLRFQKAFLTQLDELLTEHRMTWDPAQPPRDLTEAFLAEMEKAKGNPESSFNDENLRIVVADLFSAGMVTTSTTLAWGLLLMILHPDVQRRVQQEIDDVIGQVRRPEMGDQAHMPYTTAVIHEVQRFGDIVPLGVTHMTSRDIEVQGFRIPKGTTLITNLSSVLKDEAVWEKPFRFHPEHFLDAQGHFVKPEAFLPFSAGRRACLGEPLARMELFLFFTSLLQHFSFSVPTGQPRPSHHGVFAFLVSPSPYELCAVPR
# Outline: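 P450-Glo luminescent screen: recombinant CYP2D6 enzyme–proluciferin substrate mix preincubated with compound 10 min at room temperature, then NADPH regeneration added for 1 h at room temperature. Detection reagent added for 20 min; luciferin light read as relative luminescence units.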
# [9] = A High-Content qHTS Against Drug Library for the Identification of Small Molecules that Inhibit DYT1 Early Onset Primary Dystonia-Associated Cell Pathology (AID 1645839; calls by dose curve); settings: HEK293 Flp-In EGFP-delE TorsinA, punctate imaging, 48 h; series mostly up to 46.1 µM
# Outline: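 Readout: %pathology, the punctate EGFP-TorsinA distribution from imaging, as the primary channel and cell count as the toxicity counterscreen. HEK293 Flp-In cells expressing delE TorsinA were induced with tetracycline and treated with compound for 48 h.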
# [10] = Primary qHTS to identify inhibitors of SARS-CoV-2 cell entry (AID 1645846; calls by dose curve; also: nearly all actives have a fitted effect of over 45% in size); settings: SARS-CoV-2 pseudovirus cell entry assay, luminescence; activity change, negative = inhibition: at 57.1 µM (top of the series) unless noted; series mostly up to 57.1 µM
# Outline: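 Entry measured by luciferase signal 48 h after adding SARS-CoV-2-S pseudotyped MLV particles to HEK293-ACE2 cells preincubated 1 h with compounds. Normalisation: bald particles and spike particles.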
# [11] = molecular target: Cytochrome P450 2C9 (Homo sapiens) (UniProt P11712); experiment: Cytochrome P450 family 2 subfamily C member 9 (CYP2C9) small molecule antagonists: luciferase biochemical (cell-free) qHTS assay (AID 1645842; active = well fitted curve in the direction sought with a large enough effect in the repeat runs; an effect the other way counts as inactive or inconclusive; also: nearly all actives have a fitted effect of over 55% in size; also: potency is read from the fitted curve at half-maximal effect); settings: P450-Glo CYP2C9 enzyme assay, luciferin luminescence; series mostly up to 57.4 µM
# Chain of Cytochrome P450 2C9 (Homo sapiens) (P11712 whole entry, looked up): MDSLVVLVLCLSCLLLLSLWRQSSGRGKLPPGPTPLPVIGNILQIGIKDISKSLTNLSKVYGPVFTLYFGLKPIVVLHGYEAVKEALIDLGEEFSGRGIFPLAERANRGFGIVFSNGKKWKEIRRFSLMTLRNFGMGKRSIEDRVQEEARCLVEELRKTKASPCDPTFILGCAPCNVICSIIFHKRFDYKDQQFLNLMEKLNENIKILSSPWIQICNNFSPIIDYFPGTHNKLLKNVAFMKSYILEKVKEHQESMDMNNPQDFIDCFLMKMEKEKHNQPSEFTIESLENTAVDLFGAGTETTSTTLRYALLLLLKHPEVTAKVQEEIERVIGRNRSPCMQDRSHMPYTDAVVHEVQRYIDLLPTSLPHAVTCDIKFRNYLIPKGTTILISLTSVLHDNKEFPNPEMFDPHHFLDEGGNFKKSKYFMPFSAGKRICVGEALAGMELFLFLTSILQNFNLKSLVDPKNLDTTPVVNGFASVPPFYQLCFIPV
# Outline: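 Luminescence, after 20 min with luciferin detection reagent, reflected CYP2C9 turnover during a 1 h NADPH-driven reaction at 37C. Enzyme-substrate mix contained 0.4% bovine serum albumin and was preincubated with compound 10 min at room temperature.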
smiles,measurement,setting,value
CC[C@]1(O)CC[C@H]2[C@@H]3CCC4=CCCC[C@@H]4[C@H]3CC[C@@]21C,outcome,[1],inactive
same,Potency,[2],31.6 µM (active)
same,outcome,[3],inactive
same,Potency,[4],inactive
same,Potency,[5],14.1 µM (active)
same,Potency,[6],9.44 µM (active)
CC(=O)OC1(c2ccccc2)CCN(CCc2ccccc2)CC1,outcome,[1],inactive
same,Potency,[2],inactive
same,outcome,[3],inactive
same,Potency,[7],inactive
same,Potency,[6],inactive
CCC(OC(C)=O)C(CC(C)NC)(c1ccccc1)c1ccccc1 (centres undefined),outcome,[1],inactive
same,Potency,[2],inactive
same,outcome,[3],inactive
same,Potency,[8],18 µM (active)
same,Potency,[6],24.6 µM (active)
CCCCC1C(=O)NC(=O)N(C2CCCCC2)C1=O (centres undefined),outcome,[1],inactive
same,Potency,[2],inactive
same,outcome,[9],inactive
same,Potency,[8],inactive
same,Potency,[4],inactive
same,Potency,[10],inactive
Nc1ccc(N)cc1,outcome,[1],inactive
same,Potency,[2],inactive
same,outcome,[3],inactive
same,Potency,[8],3.09 µM (active)
same,Potency,[6],inactive
O=C(CBr)Nc1ccc(Cl)cc1C(=O)c1ccccc1F,outcome,[1],inactive
same,Potency,[2],inactive
same,outcome,[3],inactive
same,outcome,[9],inactive
same,Potency,[6],inactive
CCN(Cc1ccc(Cl)nc1)/C(=C/[N+](=O)[O-])NC,outcome,[1],inactive
same,Potency,[2],inactive
same,outcome,[9],inactive
same,Potency,[8],inactive
same,Potency,[11],inactive
same,Potency,[6],inactive
Sc1ccccc1Cl,outcome,[1],inactive
same,Potency,[2],inactive
same,outcome,[9],inactive
same,Potency,[8],inactive
same,Potency,[11],inactive
COP(=S)(OC)Oc1ccc(Sc2ccc(OP(=S)(OC)OC)cc2)cc1,outcome,[1],inactive
same,Potency,[2],inactive
same,outcome,[9],inactive
same,Potency,[8],inactive
same,Potency,[7],7.76 µM (active)
same,Potency,[11],15.5 µM (active)
CN1C(=O)CN=C(c2ccccc2)c2cc(Cl)ccc21,outcome,[1],inactive
same,Potency,[2],inactive
same,outcome,[3],inactive
same,outcome,[9],inactive
same,Potency,[6],inactive
CC[C@H]1C[C@@H]2C[C@H]3c4[nH]c5ccc(OC)cc5c4CCN(C2)[C@@H]13,outcome,[1],inactive
same,Potency,[2],inactive
same,outcome,[9],inactive
same,Potency,[8],0.278 µM (active)
same,Potency,[11],inactive
